Test results taken from publication PMC7862700, “An all-to-all approach to the identification of sequence-specific readers for epigenetic DNA modifications on cytosine”.

How the values were obtained:
Test in all cases: DAPPL (digital affinity profiling via proximity ligation, sequencing); 10 mM Tris-HCl pH 7.5, 50 mM NaCl, 1 mM DTT, 4% glycerol, room temperature, 30 min; GST-TFs on glutathione beads, 16-mer random dsDNA library, 0.1% formaldehyde crosslink after washing; high values mean tight binding
FEV = biological target: T1, FEV (Homo sapiens, UniProt Q99581 1-238); details: protein: recombinant; tags: N-terminal GST; dsDNA, one strand shown
T1 sequence: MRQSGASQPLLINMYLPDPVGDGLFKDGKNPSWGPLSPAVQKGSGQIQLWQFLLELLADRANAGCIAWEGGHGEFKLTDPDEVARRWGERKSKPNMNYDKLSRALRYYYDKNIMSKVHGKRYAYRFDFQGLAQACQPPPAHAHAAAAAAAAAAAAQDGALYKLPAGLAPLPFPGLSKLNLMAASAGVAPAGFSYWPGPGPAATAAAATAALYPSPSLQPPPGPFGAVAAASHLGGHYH
Outline: (§1)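 Binding signal is defined as a hexamer's read frequency for one factor over its frequency for the tag-only sample. To obtain reads, GST-fused human transcription factors were expressed in yeast, captured on glutathione beads, barcoded with DNA and pooled with that sample. Pools met 200 nmole of a 16-mer random double-stranded DNA library in Tris/NaCl/DTT/glycerol buffer for 30 min at room temperature before washing, 0.1% formaldehyde crosslinking, proximity ligation (BsaI/T4 ligase, 1 h, 37 °C), PCR and Illumina NextSeq500 sequencing.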

ETV5 = ETV5 (Homo sapiens, UniProt P41161 1-510); details: protein: recombinant; tags: N-terminal GST; dsDNA, one strand shown
Outline: as §1

HSF1 = HSF1 (Homo sapiens, UniProt Q00613 1-529); details: protein: recombinant; tags: N-terminal GST; chain copies: 3; dsDNA, one strand shown
Outline: as §1

SPIC = biological target: T2, SPIC (Homo sapiens, UniProt Q8N5J4 1-248); details: protein: recombinant; tags: N-terminal GST; dsDNA, one strand shown
T2 sequence: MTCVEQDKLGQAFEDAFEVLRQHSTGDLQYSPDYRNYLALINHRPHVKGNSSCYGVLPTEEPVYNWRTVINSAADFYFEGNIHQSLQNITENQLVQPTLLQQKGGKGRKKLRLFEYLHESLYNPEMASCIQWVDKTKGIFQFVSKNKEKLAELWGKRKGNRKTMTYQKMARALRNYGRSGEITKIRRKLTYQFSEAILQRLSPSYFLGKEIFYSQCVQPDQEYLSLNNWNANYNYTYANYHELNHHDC
Outline: as §1

ELF4 = ELF4 (Homo sapiens, UniProt Q99607 1-663); details: protein: recombinant; tags: N-terminal GST; dsDNA, one strand shown
Outline: as §1

ELK4 = biological target: T3, ELK4 (Homo sapiens, UniProt P28324-2 1-405); details: protein: recombinant; tags: N-terminal GST; dsDNA, one strand shown
T3 sequence: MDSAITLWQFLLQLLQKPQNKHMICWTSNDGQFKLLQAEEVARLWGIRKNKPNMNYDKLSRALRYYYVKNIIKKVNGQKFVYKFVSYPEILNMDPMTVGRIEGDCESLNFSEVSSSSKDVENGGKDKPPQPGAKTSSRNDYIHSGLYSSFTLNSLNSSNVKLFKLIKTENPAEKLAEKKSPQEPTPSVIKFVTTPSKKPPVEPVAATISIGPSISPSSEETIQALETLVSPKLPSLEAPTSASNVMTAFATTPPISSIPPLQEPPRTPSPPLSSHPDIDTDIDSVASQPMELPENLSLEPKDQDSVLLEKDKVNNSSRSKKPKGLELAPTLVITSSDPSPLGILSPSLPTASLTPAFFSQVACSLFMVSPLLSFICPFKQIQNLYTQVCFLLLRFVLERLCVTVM
Outline: as §1

ETV2 = biological target: T4, ETV2 (Homo sapiens, UniProt O00321 1-342); details: protein: recombinant; tags: N-terminal GST; dsDNA, one strand shown
T4 sequence: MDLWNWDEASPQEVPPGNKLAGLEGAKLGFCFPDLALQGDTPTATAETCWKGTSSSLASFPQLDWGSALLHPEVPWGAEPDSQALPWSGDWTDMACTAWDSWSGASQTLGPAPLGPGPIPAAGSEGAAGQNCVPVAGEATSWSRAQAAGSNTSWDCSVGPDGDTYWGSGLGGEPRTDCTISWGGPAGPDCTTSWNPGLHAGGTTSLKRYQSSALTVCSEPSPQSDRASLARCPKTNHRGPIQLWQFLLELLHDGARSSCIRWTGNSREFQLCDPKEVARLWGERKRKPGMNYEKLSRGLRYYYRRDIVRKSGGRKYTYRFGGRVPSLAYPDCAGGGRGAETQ
Outline: as §1

ELF3 = biological target: T5, ELF3 (Homo sapiens, UniProt P78545 1-371); details: protein: recombinant; tags: N-terminal GST; dsDNA, one strand shown
T5 sequence: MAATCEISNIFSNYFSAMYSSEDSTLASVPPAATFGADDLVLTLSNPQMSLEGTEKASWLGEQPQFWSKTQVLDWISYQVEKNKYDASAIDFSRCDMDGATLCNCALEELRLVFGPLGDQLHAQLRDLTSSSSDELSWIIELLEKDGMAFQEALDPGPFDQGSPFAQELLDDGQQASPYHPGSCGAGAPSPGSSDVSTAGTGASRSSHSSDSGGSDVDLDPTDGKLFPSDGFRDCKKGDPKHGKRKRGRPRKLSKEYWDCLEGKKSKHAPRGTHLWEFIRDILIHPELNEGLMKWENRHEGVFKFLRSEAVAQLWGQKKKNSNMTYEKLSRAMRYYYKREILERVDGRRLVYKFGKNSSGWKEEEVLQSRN
Outline: as §1

CRX = CRX (Homo sapiens, UniProt O43186 1-299); details: protein: recombinant; tags: N-terminal GST; dsDNA, one strand shown
Outline: as §1

ETV1 = ETV1 (Homo sapiens, UniProt P50549 1-477); details: protein: recombinant; tags: N-terminal GST; dsDNA, one strand shown
Outline: as §1

ERF = biological target: T6, ERF (Homo sapiens, UniProt P50548 1-548); details: protein: recombinant; tags: N-terminal GST; dsDNA, one strand shown
T6 sequence: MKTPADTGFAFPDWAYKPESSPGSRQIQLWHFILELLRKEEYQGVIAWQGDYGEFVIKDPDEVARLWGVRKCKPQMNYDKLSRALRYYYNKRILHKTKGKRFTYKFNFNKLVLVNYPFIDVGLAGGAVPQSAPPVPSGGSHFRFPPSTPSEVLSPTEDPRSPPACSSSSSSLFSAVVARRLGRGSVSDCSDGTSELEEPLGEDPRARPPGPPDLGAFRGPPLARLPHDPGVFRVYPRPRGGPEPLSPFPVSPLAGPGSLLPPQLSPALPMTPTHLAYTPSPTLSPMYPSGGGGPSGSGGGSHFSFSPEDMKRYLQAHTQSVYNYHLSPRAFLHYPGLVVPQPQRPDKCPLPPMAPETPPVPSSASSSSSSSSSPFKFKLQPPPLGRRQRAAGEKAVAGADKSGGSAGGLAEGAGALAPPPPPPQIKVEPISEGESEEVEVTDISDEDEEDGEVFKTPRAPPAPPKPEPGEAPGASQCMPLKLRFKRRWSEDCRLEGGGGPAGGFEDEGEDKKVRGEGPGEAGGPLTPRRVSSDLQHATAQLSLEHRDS
Outline: as §1

ETV3L = biological target: T7, ETV3L (Homo sapiens, UniProt Q6ZN32 1-361); details: protein: recombinant; tags: N-terminal GST; dsDNA, one strand shown
T7 sequence: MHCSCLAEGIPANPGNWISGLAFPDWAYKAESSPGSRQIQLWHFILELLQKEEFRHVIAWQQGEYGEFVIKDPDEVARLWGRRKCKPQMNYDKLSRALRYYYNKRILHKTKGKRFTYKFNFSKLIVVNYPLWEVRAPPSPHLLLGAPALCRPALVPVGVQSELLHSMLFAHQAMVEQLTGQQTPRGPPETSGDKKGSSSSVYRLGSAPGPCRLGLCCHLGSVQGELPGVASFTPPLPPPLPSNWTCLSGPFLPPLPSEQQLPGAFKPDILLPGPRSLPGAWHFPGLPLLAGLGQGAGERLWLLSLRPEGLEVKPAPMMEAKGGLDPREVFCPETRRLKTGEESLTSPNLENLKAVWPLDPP
Outline: as §1

ETS2 = biological target: T8, ETS2 (Homo sapiens, UniProt P15036 1-469); details: protein: recombinant; tags: N-terminal GST; dsDNA, one strand shown
T8 sequence: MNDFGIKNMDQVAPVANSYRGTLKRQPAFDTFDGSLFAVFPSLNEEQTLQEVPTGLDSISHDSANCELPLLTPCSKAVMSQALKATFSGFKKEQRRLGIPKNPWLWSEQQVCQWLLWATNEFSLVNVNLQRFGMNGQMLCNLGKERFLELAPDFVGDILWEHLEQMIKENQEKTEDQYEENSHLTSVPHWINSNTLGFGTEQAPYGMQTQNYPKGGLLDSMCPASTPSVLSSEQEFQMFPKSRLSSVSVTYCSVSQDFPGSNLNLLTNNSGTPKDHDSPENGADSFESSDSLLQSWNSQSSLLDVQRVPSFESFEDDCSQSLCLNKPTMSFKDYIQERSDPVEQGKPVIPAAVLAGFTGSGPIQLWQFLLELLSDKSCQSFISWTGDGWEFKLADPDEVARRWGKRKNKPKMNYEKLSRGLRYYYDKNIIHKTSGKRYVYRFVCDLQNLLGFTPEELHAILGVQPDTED
Outline: as §1

SPDEF = biological target: T9, SPDEF (Homo sapiens, UniProt O95238 1-335); details: protein: recombinant; tags: N-terminal GST; dsDNA, one strand shown
T9 sequence: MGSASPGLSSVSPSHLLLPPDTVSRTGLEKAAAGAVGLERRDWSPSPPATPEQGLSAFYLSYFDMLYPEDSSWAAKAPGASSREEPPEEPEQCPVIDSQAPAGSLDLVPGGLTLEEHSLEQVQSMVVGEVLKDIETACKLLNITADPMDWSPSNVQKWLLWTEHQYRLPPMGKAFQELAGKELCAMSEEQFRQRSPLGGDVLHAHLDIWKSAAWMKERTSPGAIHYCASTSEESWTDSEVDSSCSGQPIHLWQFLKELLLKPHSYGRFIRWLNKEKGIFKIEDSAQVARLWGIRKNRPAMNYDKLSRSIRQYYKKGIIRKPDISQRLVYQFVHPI
Outline: as §1

ETV7 = biological target: T10, ETV7 (Homo sapiens, UniProt Q9Y603 1-341); details: protein: recombinant; tags: N-terminal GST; dsDNA, one strand shown
T10 sequence: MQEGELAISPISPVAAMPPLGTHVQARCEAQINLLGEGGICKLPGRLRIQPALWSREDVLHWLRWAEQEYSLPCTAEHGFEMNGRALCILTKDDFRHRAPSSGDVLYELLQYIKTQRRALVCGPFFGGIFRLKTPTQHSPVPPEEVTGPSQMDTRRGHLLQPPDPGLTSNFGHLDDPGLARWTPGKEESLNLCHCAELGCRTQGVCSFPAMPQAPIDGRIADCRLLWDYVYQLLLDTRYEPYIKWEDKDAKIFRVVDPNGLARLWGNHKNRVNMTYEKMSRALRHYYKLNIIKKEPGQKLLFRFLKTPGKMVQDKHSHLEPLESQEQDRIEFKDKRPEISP
Outline: as §1

ELF5 = biological target: T11, ELF5 (Homo sapiens, UniProt Q9UKW6-2 1-255); details: protein: recombinant; tags: N-terminal GST; dsDNA, one strand shown
T11 sequence: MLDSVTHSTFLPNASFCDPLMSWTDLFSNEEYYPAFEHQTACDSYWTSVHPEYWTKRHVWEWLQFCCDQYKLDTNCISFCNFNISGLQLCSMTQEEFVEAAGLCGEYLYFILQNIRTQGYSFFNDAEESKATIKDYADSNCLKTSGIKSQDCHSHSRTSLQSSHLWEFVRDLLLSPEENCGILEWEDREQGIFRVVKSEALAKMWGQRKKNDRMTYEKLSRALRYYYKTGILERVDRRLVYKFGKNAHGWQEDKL
Outline: as §1

ETV3 = biological target: T12, ETV3 (Homo sapiens, UniProt P41162-2 1-143); details: protein: recombinant; tags: N-terminal GST; dsDNA, one strand shown
T12 sequence: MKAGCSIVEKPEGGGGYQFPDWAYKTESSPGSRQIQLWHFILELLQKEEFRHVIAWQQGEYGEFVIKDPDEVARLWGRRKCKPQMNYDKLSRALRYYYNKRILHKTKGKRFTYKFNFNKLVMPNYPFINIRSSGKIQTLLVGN
Outline: as §1

ETV6 = ETV6 (Homo sapiens, UniProt P41212 1-452); details: protein: recombinant; tags: N-terminal GST; dsDNA, one strand shown
Outline: as §1

Sequence of HSF1 (Q00613 whole entry): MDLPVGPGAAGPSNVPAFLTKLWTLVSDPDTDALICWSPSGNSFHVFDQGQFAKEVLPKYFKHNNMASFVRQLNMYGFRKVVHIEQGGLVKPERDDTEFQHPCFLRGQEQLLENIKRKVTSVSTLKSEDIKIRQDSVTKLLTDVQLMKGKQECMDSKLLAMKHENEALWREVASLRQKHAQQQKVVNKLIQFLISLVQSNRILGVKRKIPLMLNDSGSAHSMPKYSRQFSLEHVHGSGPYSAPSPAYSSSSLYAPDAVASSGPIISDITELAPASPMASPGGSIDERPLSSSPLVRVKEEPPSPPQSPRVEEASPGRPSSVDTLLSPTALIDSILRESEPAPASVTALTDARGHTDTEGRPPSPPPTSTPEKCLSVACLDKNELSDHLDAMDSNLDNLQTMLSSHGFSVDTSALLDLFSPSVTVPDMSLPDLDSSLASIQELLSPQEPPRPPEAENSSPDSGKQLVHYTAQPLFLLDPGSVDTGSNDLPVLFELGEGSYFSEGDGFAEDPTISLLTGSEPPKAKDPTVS
Sequence of ETV1 (P50549 whole entry): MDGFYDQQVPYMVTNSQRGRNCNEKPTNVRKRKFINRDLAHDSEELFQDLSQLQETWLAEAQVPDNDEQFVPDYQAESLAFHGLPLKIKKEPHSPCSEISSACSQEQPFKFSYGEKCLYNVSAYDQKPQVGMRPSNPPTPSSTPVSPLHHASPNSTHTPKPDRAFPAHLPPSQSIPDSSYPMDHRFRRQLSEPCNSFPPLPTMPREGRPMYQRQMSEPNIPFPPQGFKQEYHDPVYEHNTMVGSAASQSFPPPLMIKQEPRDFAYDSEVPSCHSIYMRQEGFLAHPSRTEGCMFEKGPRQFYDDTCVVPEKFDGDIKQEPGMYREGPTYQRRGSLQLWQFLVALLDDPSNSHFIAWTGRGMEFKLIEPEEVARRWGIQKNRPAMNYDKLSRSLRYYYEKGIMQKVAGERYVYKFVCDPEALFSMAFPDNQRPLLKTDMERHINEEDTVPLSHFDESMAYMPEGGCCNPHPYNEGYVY
Sequence of CRX (O43186 whole entry): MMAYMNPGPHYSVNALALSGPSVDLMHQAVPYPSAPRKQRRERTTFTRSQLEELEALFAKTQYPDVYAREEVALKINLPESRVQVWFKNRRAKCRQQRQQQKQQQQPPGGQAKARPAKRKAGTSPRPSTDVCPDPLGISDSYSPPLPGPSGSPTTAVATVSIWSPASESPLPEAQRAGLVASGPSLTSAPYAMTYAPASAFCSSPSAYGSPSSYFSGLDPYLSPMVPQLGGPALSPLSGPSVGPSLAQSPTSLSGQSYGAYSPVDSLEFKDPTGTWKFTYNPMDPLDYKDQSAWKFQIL
Sequence of ETV5 (P41161 whole entry): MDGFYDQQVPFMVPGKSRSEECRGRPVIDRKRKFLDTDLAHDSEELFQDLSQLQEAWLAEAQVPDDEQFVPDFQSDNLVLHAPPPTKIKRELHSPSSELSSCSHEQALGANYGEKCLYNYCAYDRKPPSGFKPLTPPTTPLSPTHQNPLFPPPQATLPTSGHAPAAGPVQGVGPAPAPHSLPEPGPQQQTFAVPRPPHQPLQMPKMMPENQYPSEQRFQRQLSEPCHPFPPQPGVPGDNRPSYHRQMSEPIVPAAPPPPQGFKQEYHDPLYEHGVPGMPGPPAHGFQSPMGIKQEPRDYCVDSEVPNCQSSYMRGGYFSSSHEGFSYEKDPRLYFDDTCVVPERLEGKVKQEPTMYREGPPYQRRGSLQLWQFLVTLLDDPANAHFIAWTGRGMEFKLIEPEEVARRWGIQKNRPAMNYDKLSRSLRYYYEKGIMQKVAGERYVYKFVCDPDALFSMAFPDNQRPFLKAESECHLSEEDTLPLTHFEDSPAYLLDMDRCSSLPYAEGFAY
Sequence of ELF4 (Q99607 whole entry): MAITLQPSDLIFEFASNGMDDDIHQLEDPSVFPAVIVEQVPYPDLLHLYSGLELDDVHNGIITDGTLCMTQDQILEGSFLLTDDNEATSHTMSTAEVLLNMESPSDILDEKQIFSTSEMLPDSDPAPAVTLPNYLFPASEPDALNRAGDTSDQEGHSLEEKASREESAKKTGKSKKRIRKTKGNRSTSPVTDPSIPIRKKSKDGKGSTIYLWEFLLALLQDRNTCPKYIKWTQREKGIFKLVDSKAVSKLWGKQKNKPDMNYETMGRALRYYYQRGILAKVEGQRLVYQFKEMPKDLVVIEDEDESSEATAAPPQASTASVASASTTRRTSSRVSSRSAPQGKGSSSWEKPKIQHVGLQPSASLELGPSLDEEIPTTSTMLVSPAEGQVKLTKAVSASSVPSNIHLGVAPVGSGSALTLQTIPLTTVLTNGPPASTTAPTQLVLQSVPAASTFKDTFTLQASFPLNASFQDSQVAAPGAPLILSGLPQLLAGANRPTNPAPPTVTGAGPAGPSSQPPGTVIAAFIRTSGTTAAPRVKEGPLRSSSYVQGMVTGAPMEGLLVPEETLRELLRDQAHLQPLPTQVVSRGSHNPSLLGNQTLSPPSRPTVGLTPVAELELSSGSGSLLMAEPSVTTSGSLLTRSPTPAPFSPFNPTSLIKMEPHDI
Sequence of ETV6 (P41212 whole entry): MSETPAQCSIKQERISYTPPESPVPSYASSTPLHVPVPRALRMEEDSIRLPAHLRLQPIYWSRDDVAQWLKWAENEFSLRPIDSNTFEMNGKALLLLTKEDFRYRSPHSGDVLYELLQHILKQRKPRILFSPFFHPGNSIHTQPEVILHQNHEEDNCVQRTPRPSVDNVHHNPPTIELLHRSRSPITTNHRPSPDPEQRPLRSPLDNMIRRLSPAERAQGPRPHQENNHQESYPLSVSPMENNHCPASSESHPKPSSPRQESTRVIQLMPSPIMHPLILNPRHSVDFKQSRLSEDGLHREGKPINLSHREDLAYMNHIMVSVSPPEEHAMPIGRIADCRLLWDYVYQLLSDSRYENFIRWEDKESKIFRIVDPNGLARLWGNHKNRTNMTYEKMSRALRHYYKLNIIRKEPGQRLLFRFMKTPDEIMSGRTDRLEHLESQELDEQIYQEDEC

TCTGCA
binding signal (FEV): 1.43 fold enrichment (6-mer frequency, TF over GST control) | binding signal (ETV5): 1.36 fold enrichment (6-mer frequency, TF over GST control) | binding signal (HSF1): 1.26 fold enrichment (6-mer frequency, TF over GST control) | binding signal (SPIC): 1.36 fold enrichment (6-mer frequency, TF over GST control) | binding signal (ELF4): 1.42 fold enrichment (6-mer frequency, TF over GST control) | binding signal (ELK4): 1.43 fold enrichment (6-mer frequency, TF over GST control) | binding signal (ETV2): 1.2 fold enrichment (6-mer frequency, TF over GST control) | binding signal (ELF3): 1.36 fold enrichment (6-mer frequency, TF over GST control) | binding signal (CRX): 1.25 fold enrichment (6-mer frequency, TF over GST control) | binding signal (ETV1): 1.26 fold enrichment (6-mer frequency, TF over GST control) | binding signal (ERF): 1.29 fold enrichment (6-mer frequency, TF over GST control) | binding signal (ETV3L): 1.42 fold enrichment (6-mer frequency, TF over GST control) | binding signal (ETS2): 1.34 fold enrichment (6-mer frequency, TF over GST control) | binding signal (SPDEF): 1.32 fold enrichment (6-mer frequency, TF over GST control) | binding signal (ETV7): 1.28 fold enrichment (6-mer frequency, TF over GST control) | binding signal (ELF5): 1.29 fold enrichment (6-mer frequency, TF over GST control) | binding signal (ETV3): 1.2 fold enrichment (6-mer frequency, TF over GST control) | binding signal (ETV6): 1.23 fold enrichment (6-mer frequency, TF over GST control)
